Among the data in PubChem BioAssay (NCI) are growth values, retold here.

The structures appear in SMILES notation. The panel holds about 83,000 compounds, 20% with a hit somewhere; the sample as a whole holds those more often.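 Compound tested at a single concentration for 48 hours in 96-well plates; a percent growth value below 10 was scored as active.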 A number with no mark means an inactive call. The source made the active and inactive calls.

Some test systems named below: DU-145 prostate; K-562 leukemia; MALME-3M melanoma; MDA-MB-231 breast; RXF 393 renal; SF-268 CNS; SF-295 CNS; SF-539 CNS; UACC-257 melanoma; M14 melanoma.
Common to all, as to assay: NCI-60 one-dose screen, 48 h (100 = growth as untreated, 0 = no growth, -100 = all killed)
Conditions in all cases: 10 µM unless noted

Take `COC1=CC2C=C(C3N(c4ccccc4)NC(=O)[C@@H]4CCCN34)C(=O)NC2C=C1` (stereo not given in full): the growth in the assay with DU-145 prostate is 112%; in the assay with K-562 leukemia, 93.3%; with MALME-3M melanoma, 113%; with MDA-MB-231 breast, 111%; with RXF 393 renal, 116%; in the assay on SF-268 CNS, 99.8%. Moreover, the growth with SF-295 CNS was 103%; in the assay with SF-539 CNS, 109%; in the assay with UACC-257 melanoma it was 108%; in the assay on M14 melanoma it was 101%.

With `COc1cc(NC(=O)COc2cc(C)nc3ccc(OC)cc23)cc(OC)c1`, the growth with DU-145 prostate was 97.8%; in the assay on K-562 leukemia, 79.1%; with MALME-3M melanoma, 82.8%; in the assay on MDA-MB-231 breast, 80%; with RXF 393 renal, 94.2%; in the assay with SF-268 CNS, 94.5%. Further, the growth in the assay on SF-295 CNS was 96.8%; with SF-539 CNS, 76.1%; in the assay with UACC-257 melanoma, 82%; with M14 melanoma, 94.8%.

Take `C=C1C(=O)O[C@H]2[C@H]1CC/C(C=Nc1c(N)cc(C(F)(F)F)cc1Br)=C\CC[C@@]1(C)O[C@@H]21`: the growth is 19.3% in the assay on DU-145 prostate; -8.9% (active) in the assay on K-562 leukemia; -8.38% (active) in the assay with MALME-3M melanoma; -16% (active) with MDA-MB-231 breast; -63.4% (active) in the assay on RXF 393 renal; 27.6% in the assay on SF-268 CNS. Besides, the growth with SF-295 CNS is 83.3%; with SF-539 CNS, 18.6%; in the assay on UACC-257 melanoma, 34%; with M14 melanoma, -46.3% (active).

Turning to `COc1cc(C2=NN(c3ccccc3)C(c3cccc(Nc4ccnc5cc(C(F)(F)F)ccc45)c3)C2)cc(OC)c1OC` (stereo not given), the growth in the assay on DU-145 prostate was 93.6%; in the assay on K-562 leukemia, 68.2%; in the assay on MALME-3M melanoma, 92.1%; in the assay on MDA-MB-231 breast, 85.9%; in the assay on RXF 393 renal it was 73.7%; with SF-268 CNS it was 74.3%. For the same compound, the growth was 64.8% with SF-295 CNS, 100% in the assay with SF-539 CNS, 97.3% in the assay on UACC-257 melanoma and 92.9% with M14 melanoma.

Consider `CCCn1c2cc(OCc3cn(-c4ccc(Cl)cc4)nn3)ccc2c2ccnc(C)c21`, for which the growth was 95.7% in the assay on DU-145 prostate; 34.9% in the assay on K-562 leukemia; 98.7% with MALME-3M melanoma; 64.6% in the assay on MDA-MB-231 breast; 73% in the assay with RXF 393 renal; 95.1% in the assay with SF-268 CNS. Besides, the growth with SF-295 CNS was 81.6%; with SF-539 CNS it was 87.3%; in the assay on UACC-257 melanoma it was 61%; in the assay on M14 melanoma, 76.4%.

Turning to `Nc1c(C(=O)Nc2cccc3ccccc23)sc2nc3c(cc12)CCCCCC3`, the growth in the assay with DU-145 prostate was 14.9%; with K-562 leukemia, 9.1% (active); in the assay on MALME-3M melanoma it was 75.9%; in the assay on MDA-MB-231 breast, 39.3%; in the assay on RXF 393 renal it was 21.8%; with SF-268 CNS, 45.6%. Besides, the growth is 23.7% with SF-295 CNS, -0.219% (active) with SF-539 CNS, 68.8% in the assay on UACC-257 melanoma and 3.04% (active) with M14 melanoma.

On to `CCOC(=O)c1c(C)nc2c(c1N)/C(=C/c1cccs1)C(=O)N2c1ccc(OC)cc1`, for which the growth in the assay on DU-145 prostate was 44.5%; with K-562 leukemia, 59.1%; in the assay with MALME-3M melanoma it was 26.9%; in the assay on MDA-MB-231 breast, 36.5%; with RXF 393 renal it was -23.1% (active); with SF-268 CNS it was 47.6%. In addition, the growth in the assay with SF-295 CNS was 47.2%; with SF-539 CNS, 7.71% (active); in the assay with UACC-257 melanoma it was 36.1%; with M14 melanoma, 58.2%.

Turning to `O=C(Nc1ccccc1)NS(=O)(=O)c1c[nH]c(=S)[nH]c1=O`, the growth is 105% in the assay with DU-145 prostate; 103% in the assay on K-562 leukemia; 100% in the assay with MALME-3M melanoma; 105% in the assay with MDA-MB-231 breast; 127% with RXF 393 renal; 97.1% with SF-268 CNS. Further, the growth in the assay on SF-295 CNS is 97.8%; in the assay on SF-539 CNS it was 99.8%; in the assay with UACC-257 melanoma, 92.5%; in the assay with M14 melanoma, 104%.

Regarding `CCC1=C[C@H]2CN(CCc3c([nH]c4ccccc34)[C@@](C(=O)OC)(c3cc4c(cc3OC)N(C)[C@H]3[C@@](O)(C(=O)OC)[C@H](OC(C)=O)[C@]5(CC)[C@@H]6C[C@@H]6CN6CC[C@]43[C@@H]65)C2)C1`, the growth in the assay with DU-145 prostate is 18.3%; with K-562 leukemia, 2.96% (active); in the assay on MALME-3M melanoma it was 37.3%; in the assay with MDA-MB-231 breast, -21.9% (active); in the assay on RXF 393 renal, 47.6%; with SF-268 CNS, 7.66% (active). Further, the growth is 11.1% in the assay on SF-295 CNS, -13.3% (active) with SF-539 CNS, 55.1% in the assay with UACC-257 melanoma and -32% (active) in the assay with M14 melanoma.

Consider `Nc1ccc2c(c1)C(=O)C(=O)c1c-2nc2ccccn12`, for which the growth was -91.1% (active) in the assay on DU-145 prostate; 1.75% (active) in the assay with K-562 leukemia; -98.7% (active) in the assay with MALME-3M melanoma; -7.84% (active) in the assay with MDA-MB-231 breast; 29% in the assay with RXF 393 renal; 26.6% in the assay on SF-268 CNS. Moreover, the growth is -67.6% (active) with SF-295 CNS, -32.9% (active) in the assay with SF-539 CNS, -67.9% (active) with UACC-257 melanoma and -91.1% (active) with M14 melanoma.

In the case of `COc1ccc(-c2cs/c(=N\N=C\c3ccc(O)cc3O)n2/N=C/c2ccc(O)cc2O)cc1`, the growth in the assay with DU-145 prostate was 4.25% (active); in the assay with K-562 leukemia, -4.98% (active); in the assay with MALME-3M melanoma, -22.5% (active); with MDA-MB-231 breast, 1.96% (active); with RXF 393 renal it was -35.6% (active); in the assay on SF-268 CNS, 4.27% (active). Also, the growth with SF-295 CNS was -24.4% (active); in the assay on SF-539 CNS it was -33.1% (active); with UACC-257 melanoma it was -3.6% (active); with M14 melanoma, -19% (active).

Turning to `CC1CCN(CCCCCOc2ccc3oc4ccccc4c(=O)c3c2)CC1`, the growth in the assay on DU-145 prostate is 83.9%; with K-562 leukemia it was 33.7%; in the assay on MALME-3M melanoma, 44.4%; in the assay with MDA-MB-231 breast it was 76.5%; with RXF 393 renal it was 69.1%; in the assay on SF-268 CNS, 79.3%. The growth is 89.8% in the assay on SF-295 CNS, 77.8% with SF-539 CNS, 9.5% (active) in the assay on UACC-257 melanoma and 41% in the assay with M14 melanoma.

In the case of `COc1ccc(-c2cc(-c3nnc(SCC(=O)Nc4ccc(/C(C)=N\O)cc4)n3-c3ccccc3)c3cc(OC)ccc3n2)cc1`, the growth in the assay with DU-145 prostate was 85%; in the assay on K-562 leukemia, 48%; with MALME-3M melanoma, 105%; with MDA-MB-231 breast it was 46.1%; in the assay with RXF 393 renal it was 83.6%; in the assay with SF-268 CNS, 71.4%. Besides, the growth in the assay on SF-295 CNS is 80.3%; with SF-539 CNS it was 82.6%; in the assay with UACC-257 melanoma, 71%; in the assay on M14 melanoma, 70.1%.

Consider `O=C(/C(=C\c1c(-c2ccccc2)[nH]c2ccccc12)S(=O)(=O)c1ccccc1)c1ccccc1`, for which the growth with DU-145 prostate was 68.5%; in the assay on K-562 leukemia it was 8% (active); in the assay with MALME-3M melanoma, 83.3%; with MDA-MB-231 breast it was 49.8%; with RXF 393 renal, 46.7%; in the assay on SF-268 CNS it was 62.1%. Moreover, the growth was -6.63% (active) in the assay on SF-295 CNS, 75.4% in the assay with SF-539 CNS, 32.3% in the assay with UACC-257 melanoma and 49.7% with M14 melanoma.

For `NCCN1CCNCC1`, the growth in the assay on DU-145 prostate is 104%; with K-562 leukemia, 106%; in the assay on MALME-3M melanoma, 109%; with MDA-MB-231 breast, 105%; with RXF 393 renal, 135%; with SF-268 CNS it was 102%. Besides, the growth is 109% with SF-295 CNS, 95.6% in the assay with SF-539 CNS, 25.9% in the assay with UACC-257 melanoma and 101% in the assay on M14 melanoma.
